# Where “and” joins values, the source holds several entries; their conditions need not be identical. Identical values can stand only once. Calls of active or inactive are those of the source.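 The calls were made as follows, unless noted: active = compounds whose cell count with miR-34 switched on is under 0.7 times the count with it off; inactive = the rest.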
# Experiments:
# [1] = sensitizers of A549 cells to miR-34 induction, primary screen, imaging, A549 dox-inducible miR-34, nuclei and caspase counts (AID 1347080); details: A549 miR-34 inducible, Hoechst nuclei count, 48 h
# [2] = survival rescue of mitochondrial mutant cells in low glucose, primary screen, MELAS cybrids, Rieske KO mouse fibroblasts, CellTiter-Glo (AID 1508586;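 active = mean z-score across replicates of 1.96 or higher in either the MELAS or the Rieske mutant cell line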;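 also: z relative to plate mean and SD of compound and empty wells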)
# [3] = molecular target: Mitogen-activated protein kinase 7 (Homo sapiens) (UniProt Q13164); test: ERK5 transactivation activators in reporter cells, primary screen, cell-based, HTS (AID 1508626;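 active = luciferase signal above three times the same-plate solvent-only control wells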;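 also: luciferase driven by Gal4-ERK5 fusion binding five Gal4 sites before minimal TATA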); details: HeLa Gal4-ERK5 transactivation, 18 h, at 5 µM, stronger effect = higher value
# Chain of Mitogen-activated protein kinase 7 (Homo sapiens) (Q13164 whole entry, looked up, the tested form may be a part): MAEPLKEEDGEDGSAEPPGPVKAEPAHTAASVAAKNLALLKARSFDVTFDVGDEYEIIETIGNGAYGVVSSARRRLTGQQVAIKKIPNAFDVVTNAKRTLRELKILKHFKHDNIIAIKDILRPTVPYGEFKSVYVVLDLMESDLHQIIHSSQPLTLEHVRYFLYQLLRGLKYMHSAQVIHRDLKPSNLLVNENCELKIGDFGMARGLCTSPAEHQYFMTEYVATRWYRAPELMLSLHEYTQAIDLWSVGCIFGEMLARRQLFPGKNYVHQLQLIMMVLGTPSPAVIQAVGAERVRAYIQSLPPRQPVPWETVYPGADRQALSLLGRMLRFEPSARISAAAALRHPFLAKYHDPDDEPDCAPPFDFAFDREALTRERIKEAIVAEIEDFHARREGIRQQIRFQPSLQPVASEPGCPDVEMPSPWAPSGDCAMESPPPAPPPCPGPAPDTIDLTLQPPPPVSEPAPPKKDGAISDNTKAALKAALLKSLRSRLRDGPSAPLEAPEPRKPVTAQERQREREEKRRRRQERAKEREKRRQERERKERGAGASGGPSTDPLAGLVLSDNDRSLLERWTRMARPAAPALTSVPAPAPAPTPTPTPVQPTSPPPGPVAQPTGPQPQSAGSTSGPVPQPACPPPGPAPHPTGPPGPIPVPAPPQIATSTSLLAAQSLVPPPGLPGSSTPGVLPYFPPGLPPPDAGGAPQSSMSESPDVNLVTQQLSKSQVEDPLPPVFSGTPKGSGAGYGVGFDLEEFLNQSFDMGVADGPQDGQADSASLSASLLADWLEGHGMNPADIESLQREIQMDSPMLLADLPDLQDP
# [4] = molecular target: NAD(+) hydrolase SARM1 (Homo sapiens) (UniProt Q6SZW1); test: SARM1 TIR NADase inhibitors, cell lysate, NAD-Glo luminescence (AID 1508614;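 active = compound whose remaining NAD level is above about 45 nM, limit read from the data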;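 also: higher remaining NAD means stronger inhibition of SARM1 NADase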); details: SAM-TIR HEK293T lysate NADase, at 1 µM, stronger effect = higher value
# Chain of NAD(+) hydrolase SARM1 (Homo sapiens) (Q6SZW1 whole entry, looked up): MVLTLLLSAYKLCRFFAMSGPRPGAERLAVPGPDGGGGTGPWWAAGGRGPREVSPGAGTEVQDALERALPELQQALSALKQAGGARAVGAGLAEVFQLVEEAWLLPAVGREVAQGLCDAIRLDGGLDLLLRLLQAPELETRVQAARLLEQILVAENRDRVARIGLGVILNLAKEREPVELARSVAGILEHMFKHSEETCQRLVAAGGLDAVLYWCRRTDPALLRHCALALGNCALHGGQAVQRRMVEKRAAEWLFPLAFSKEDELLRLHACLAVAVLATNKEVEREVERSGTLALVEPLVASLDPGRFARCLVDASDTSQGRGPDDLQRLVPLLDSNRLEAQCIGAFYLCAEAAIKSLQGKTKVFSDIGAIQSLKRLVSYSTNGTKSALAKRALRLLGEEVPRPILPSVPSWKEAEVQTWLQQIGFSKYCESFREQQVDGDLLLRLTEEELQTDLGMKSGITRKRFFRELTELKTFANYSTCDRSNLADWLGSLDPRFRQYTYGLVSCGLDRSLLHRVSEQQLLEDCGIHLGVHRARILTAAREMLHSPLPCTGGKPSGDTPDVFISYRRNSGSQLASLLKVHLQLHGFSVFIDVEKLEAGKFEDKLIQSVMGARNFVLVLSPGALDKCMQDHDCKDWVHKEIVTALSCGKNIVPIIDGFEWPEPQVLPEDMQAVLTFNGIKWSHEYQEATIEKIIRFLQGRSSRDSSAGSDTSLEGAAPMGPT
# [5] = viability rescue of complex I mutant cybrids, primary screen, cell-based, galactose medium, ATP luminescence (AID 1645843;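 active = z-score of at least 1.8 in each of two replicates, scored against plate mean and spread of sample wells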;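 also: positive z means more ATP and so rescue of galactose-driven cybrid death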); details: complex I mutant cybrid cells, 72 h, stronger effect = higher value
# [6] = LFS_MB_P medulloblastoma growth inhibition, cell-based, chromothripsis tumors, cisplatin or BGB combos (AID 1671449; in the data active = inhibition above about 80%;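 also: cells exposed for 96 hours; 0% = vehicle DMSO and 100% = killing by high DMSO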); details: LFS_MB_P medulloblastoma cells
# [7] = HDN33 neuroblastoma growth inhibition, cell-based, chromothripsis tumors, cisplatin or BGB combos (AID 1671450; in the data active = inhibition above about 80%;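 also: cells exposed to compound for four days; 0% = vehicle DMSO and 100% = cell killing by high DMSO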); details: HDN33 neuroblastoma cells, stronger effect = higher value
# [8] = ICB984 medulloblastoma cell growth inhibition, synergistic combos for chromothripsis tumors, cisplatin or BGB combos (AID 1671451; call rule not given here;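 also: cells exposed for 96 hours before readout; 0% = vehicle DMSO and 100% = killing by high DMSO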); details: ICB984 medulloblastoma cells, drug combinations, stronger effect = higher value
# [9] = LFS_MB_1R medulloblastoma cell growth inhibition, synergistic combos for chromothripsis tumors, cisplatin or BGB combos (AID 1671452; in the data active = inhibition above about 80%;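 also: cells exposed for 96 hours before readout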); details: LFS_MB_1R medulloblastoma cells, at 0.5 µM, stronger effect = higher value
# [10] = stronger effect = lower value, cell number ratio, induced over uninduced
# [11] = measured here: relative caspase fold change +Dox/-Dox
# [12] = measured here: total cells with miR-34 induction, stronger effect = lower value
# [13] = measured here: total cells without miR-34 induction
# [14] = MELAS cybrid survival, CellTiter-Glo 48 h, stronger effect = higher value
# [15] = Rieske KO mouse fibroblast survival, CellTiter-Glo 72 h
smiles,measurement,setting,value
O=C1c2ccccc2C(=O)c2c1ccc(O)c2O,fold change,[1]; [10],0.918 (inactive)
same,fold change,[1]; [11],1.48
same,cell count,[1]; [12],8090
same,cell count,[1]; [13],8800
same,z-score,[2]; [14],-0.0543 (inactive)
same,z-score,[2]; [15],-0.449
same,luciferase signal,[3],36 AU (inactive)
CN1CCCCC1CCN1c2ccccc2Sc2ccc(S(C)=O)cc21 (configuration not stated),fold change,[1]; [10],0.812 (inactive) and 0.898 (inactive) and 0.879 (inactive)
same,fold change,[1]; [11],1.32 and 2.22 and 1.93
same,cell count,[1]; [12],7930 and 7130 and 7860
same,cell count,[1]; [13],9770 and 7940 and 8940
same,z-score,[2]; [14],0.0731 (inactive) and 0.00466 (inactive)
same,z-score,[2]; [15],-0.192 and -0.653
same,remaining NAD,[4],10 nM (inactive)
same,z-score,[5],0.175 (inactive) and 0.14 (inactive)
NC1CCN(c2nc3c(cc2F)c(=O)c(C(=O)O)cn3-c2ccc(F)cc2F)C1 (configuration not stated),fold change,[1]; [10],0.986 (inactive) and 0.879 (inactive)
same,fold change,[1]; [11],1.53 and 1.43
same,cell count,[1]; [12],9740 and 8420
same,cell count,[1]; [13],9880 and 9570
same,z-score,[2]; [14],-0.38 (inactive) and 0.118 (inactive)
same,z-score,[2]; [15],-2.21 and -0.244
same,z-score,[5],0.62 (inactive) and -0.04 (inactive)
CCOC(=O)C1=C(C)NC(C)=C(C(=O)OCC)C1c1ccccc1/C=C/C(=O)OC(C)(C)C,fold change,[1]; [10],0.814 (inactive)
same,fold change,[1]; [11],0.737
same,cell count,[1]; [12],7100
same,cell count,[1]; [13],8720
same,z-score,[2]; [14],-0.103 (inactive) and 0.874 (inactive)
same,z-score,[2]; [15],0.213 and 0.0479
same,z-score,[5],-1.98 (inactive)
CC(C)(O)c1ccccc1CC[C@@H](SCC1(CC(=O)O)CC1)c1cccc(/C=C/c2ccc3ccc(Cl)cc3n2)c1,fold change,[1]; [10],0.896 (inactive)
same,fold change,[1]; [11],1.4
same,cell count,[1]; [12],9780
same,cell count,[1]; [13],10900
same,z-score,[2]; [14],0.313 (inactive) and -0.452 (inactive)
same,z-score,[2]; [15],0.134 and -0.566
same,remaining NAD,[4],10 nM (inactive)
same,z-score,[5],0.48 (inactive)
CCN1CCN(c2cc3c(cc2F)c(=O)c(C(=O)O)cn3C2CC2)CC1,fold change,[1]; [10],0.982 (inactive) and 0.836 (inactive) and 0.884 (inactive)
same,fold change,[1]; [11],1.31 and 5.17 and 1.41
same,cell count,[1]; [12],8550 and 10100 and 9090
same,cell count,[1]; [13],8710 and 12100 and 10300
same,z-score,[2]; [14],-0.903 (inactive) and 0.356 (inactive)
same,z-score,[2]; [15],-0.808 and -0.546
same,remaining NAD,[4],10 nM (inactive)
same,luciferase signal,[3],144 AU (inactive)
same,z-score,[5],-0.045 (inactive) and 0.1 (inactive)
same,inhibition,"[6]; at 0.5 µM, stronger effect = higher value",-14.6% (inactive)
same,inhibition,"[6]; measured here: combination with BGB IC20, at 0.005 µM",-15.1%
same,inhibition,"[6]; measured here: combination with BGB IC40, at 0.005 µM",-16%
same,inhibition,"[6]; measured here: combination with BGB IC40, at 0.05 µM",-15.4%
same,inhibition,"[6]; measured here: combination with cisplatin, at 0.5 µM, stronger effect = higher value",-35.9%
same,inhibition,"[6]; measured here: combination with cisplatin, at 5 µM, stronger effect = higher value",-7.57%
same,inhibition,"[7]; BGB combo, at 5 µM",-5.32%
same,inhibition,[7]; at 0.5 µM,-11.2% (inactive)
same,inhibition,"[7]; cisplatin combo, at 5 µM",14%
same,inhibition,"[7]; measured here: with BGB IC20 combination, at 0.5 µM",-32.1%
same,inhibition,"[7]; measured here: with cisplatin IC20 combination, at 0.5 µM",1.88%
same,inhibition,"[7]; single agent, at 5 µM",-10.9%
same,inhibition,"[8]; BGB IC20 combo, at 0.005 µM",-8.19%
same,inhibition,"[8]; BGB IC40 combo, at 0.005 µM",-15.5%
same,inhibition,"[8]; BGB IC40 combo, at 0.05 µM",-15.7%
same,inhibition,[8]; at 0.5 µM,-30.1% (inactive)
same,inhibition,"[8]; cisplatin combo, at 0.05 µM",-18.9%
same,inhibition,"[8]; cisplatin combo, at 0.5 µM",-33.6%
same,inhibition,"[8]; cisplatin combo, at 5 µM",5.13%
same,inhibition,"[8]; measured here: 5 uM single agent, at 5 µM",-24%
same,inhibition,[9],-17.4% (inactive)
